In publication PMC7862700, “An all-to-all approach to the identification of sequence-specific readers for epigenetic DNA modifications on cytosine”:

Experiments:
Test in all cases: DAPPL (digital affinity profiling via proximity ligation, sequencing); 10 mM Tris-HCl pH 7.5, 50 mM NaCl, 1 mM DTT, 4% glycerol, room temperature, 30 min; GST-TFs on glutathione beads, 16-mer random dsDNA library, 0.1% formaldehyde crosslink after washing; high values mean tight binding
Conditions in all cases: protein: recombinant; tags: N-terminal GST; dsDNA, one strand shown
FLI1 = target: T1, FLI1 (Homo sapiens, UniProt Q01543 1-452)
T1 sequence: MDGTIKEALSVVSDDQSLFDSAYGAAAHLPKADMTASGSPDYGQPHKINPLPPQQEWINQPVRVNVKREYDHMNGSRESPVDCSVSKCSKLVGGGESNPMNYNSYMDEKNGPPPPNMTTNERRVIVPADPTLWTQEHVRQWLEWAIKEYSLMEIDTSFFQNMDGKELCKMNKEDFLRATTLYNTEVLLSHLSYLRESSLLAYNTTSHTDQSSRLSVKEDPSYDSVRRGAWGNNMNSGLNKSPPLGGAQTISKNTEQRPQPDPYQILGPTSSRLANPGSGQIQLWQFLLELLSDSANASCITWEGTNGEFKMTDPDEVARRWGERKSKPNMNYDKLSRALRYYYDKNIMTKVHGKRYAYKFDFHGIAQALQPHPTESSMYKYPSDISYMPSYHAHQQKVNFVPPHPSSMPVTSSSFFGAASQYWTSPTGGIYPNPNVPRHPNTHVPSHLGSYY
Procedure, shortened: (§1)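 Human transcription factors carrying a GST fusion were produced in yeast, bound to glutathione beads, tagged with DNA barcodes and pooled together with a tag-only sample. Each pool was held with 200 nmole of a random double-stranded 16-mer DNA library in Tris/NaCl/DTT/glycerol buffer for 30 min at room temperature, then washed, crosslinked in 0.1% formaldehyde, proximity-ligated with BsaI/T4 ligase (1 h, 37 °C), PCR-amplified and sequenced on an Illumina NextSeq500. Binding signal is the read frequency of each hexamer for a given factor divided by its frequency in the tag-only sample.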

ELK1 = target: T2, ELK1 (Homo sapiens, UniProt P19419 1-428)
T2 sequence: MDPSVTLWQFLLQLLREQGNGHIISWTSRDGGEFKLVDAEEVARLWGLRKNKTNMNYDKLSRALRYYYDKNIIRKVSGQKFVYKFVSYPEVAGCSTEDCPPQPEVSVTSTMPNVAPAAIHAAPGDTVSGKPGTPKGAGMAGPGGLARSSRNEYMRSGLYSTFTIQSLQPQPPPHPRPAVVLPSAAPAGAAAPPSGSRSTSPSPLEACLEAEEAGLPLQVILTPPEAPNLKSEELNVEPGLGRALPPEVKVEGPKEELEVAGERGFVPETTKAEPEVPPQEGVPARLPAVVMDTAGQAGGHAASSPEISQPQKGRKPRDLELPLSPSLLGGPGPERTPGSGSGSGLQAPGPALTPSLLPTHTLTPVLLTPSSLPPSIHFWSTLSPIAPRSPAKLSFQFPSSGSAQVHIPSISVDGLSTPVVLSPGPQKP
Procedure, shortened: as §1

GABPA = target: T3, GABPA (Homo sapiens, UniProt Q06546 1-454)
T3 sequence: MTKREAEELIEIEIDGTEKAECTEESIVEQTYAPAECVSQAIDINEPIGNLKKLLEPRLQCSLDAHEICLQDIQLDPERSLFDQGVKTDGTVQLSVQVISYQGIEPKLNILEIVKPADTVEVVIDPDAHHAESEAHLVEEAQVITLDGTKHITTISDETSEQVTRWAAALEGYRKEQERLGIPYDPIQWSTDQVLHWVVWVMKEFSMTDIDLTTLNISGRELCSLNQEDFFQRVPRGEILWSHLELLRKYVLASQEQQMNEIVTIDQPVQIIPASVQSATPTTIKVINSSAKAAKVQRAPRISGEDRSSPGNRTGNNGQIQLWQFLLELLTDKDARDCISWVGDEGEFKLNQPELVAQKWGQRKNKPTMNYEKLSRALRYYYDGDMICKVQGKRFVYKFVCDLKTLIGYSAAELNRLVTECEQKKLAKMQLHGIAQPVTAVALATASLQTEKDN
Procedure, shortened: as §1

ERG = target: T4, ERG (Homo sapiens, UniProt P11308 1-479)
T4 sequence: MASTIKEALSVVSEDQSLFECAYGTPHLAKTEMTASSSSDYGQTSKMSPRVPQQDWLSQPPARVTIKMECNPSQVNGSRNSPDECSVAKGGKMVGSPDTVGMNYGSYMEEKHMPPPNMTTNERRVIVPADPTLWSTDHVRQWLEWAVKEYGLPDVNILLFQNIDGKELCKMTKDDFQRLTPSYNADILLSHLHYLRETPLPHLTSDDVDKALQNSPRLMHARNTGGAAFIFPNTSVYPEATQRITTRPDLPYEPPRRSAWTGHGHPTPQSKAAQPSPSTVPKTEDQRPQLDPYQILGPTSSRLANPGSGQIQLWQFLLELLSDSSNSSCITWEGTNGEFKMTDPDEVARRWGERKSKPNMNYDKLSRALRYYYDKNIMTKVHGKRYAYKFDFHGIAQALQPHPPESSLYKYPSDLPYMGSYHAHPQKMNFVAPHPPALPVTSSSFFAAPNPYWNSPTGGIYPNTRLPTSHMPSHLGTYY
Procedure, shortened: as §1

ELF1 = ELF1 (Homo sapiens, UniProt P32519 1-619)
Procedure, shortened: as §1

EHF = target: T5, EHF (Homo sapiens, UniProt Q9NZC4 1-300)
T5 sequence: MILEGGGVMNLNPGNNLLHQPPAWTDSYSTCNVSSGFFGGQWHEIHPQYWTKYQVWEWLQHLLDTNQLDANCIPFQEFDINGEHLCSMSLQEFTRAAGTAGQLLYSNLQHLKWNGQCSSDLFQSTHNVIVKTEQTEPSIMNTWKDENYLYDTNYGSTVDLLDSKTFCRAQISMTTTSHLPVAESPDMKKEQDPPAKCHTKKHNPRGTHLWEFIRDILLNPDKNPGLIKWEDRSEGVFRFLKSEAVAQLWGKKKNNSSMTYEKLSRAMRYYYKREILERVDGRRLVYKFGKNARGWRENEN
Procedure, shortened: as §1

SPI1 = SPI1 (Homo sapiens, UniProt P17947 1-270)
Procedure, shortened: as §1

SPIB = SPIB (Homo sapiens, UniProt Q01892 1-262)
Procedure, shortened: as §1

ELK3 = target: T6, ELK3 (Homo sapiens, UniProt P41970 1-407)
T6 sequence: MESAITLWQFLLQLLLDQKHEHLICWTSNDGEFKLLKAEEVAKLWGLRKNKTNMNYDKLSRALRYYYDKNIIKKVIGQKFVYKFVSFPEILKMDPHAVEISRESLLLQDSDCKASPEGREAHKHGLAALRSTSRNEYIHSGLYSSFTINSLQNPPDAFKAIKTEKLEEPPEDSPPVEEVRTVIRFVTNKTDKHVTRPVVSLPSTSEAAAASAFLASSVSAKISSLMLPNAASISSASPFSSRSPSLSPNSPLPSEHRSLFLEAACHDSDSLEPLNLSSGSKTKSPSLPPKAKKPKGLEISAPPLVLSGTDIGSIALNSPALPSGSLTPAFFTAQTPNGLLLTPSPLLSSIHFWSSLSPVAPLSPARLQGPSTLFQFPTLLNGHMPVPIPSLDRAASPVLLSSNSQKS
Procedure, shortened: as §1

Chain of SPIB (Q01892 whole entry): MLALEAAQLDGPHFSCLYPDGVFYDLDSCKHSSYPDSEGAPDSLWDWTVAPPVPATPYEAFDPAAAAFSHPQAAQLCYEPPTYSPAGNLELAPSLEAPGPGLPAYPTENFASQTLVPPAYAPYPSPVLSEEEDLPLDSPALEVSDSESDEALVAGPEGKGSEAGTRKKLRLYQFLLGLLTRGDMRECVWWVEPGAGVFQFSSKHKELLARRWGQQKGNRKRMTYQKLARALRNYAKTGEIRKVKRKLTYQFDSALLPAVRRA
Chain of ELF1 (P32519 whole entry): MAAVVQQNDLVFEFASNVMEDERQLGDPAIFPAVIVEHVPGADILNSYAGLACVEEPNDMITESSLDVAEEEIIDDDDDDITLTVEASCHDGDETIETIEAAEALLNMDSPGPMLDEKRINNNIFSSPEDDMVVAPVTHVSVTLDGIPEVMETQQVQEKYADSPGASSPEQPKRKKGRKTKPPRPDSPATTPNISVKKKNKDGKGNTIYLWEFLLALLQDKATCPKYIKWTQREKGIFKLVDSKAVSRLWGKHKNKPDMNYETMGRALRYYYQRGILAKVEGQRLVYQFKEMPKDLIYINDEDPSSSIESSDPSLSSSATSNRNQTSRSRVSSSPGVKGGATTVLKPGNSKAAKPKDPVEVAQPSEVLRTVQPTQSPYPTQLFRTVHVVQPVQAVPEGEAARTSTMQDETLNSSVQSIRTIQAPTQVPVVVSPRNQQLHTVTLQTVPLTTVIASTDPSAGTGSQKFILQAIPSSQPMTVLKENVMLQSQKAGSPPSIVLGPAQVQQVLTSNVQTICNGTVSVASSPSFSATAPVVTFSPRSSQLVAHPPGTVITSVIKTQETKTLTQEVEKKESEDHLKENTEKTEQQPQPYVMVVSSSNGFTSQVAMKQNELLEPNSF

Sequence	binding signal (FLI1)	binding signal (ELK1)	binding signal (GABPA)	binding signal (ERG)	binding signal (ELF1)	binding signal (EHF)	binding signal (SPI1)	binding signal (SPIB)	binding signal (ELK3)
CCTTTA	1.36 fold enrichment (6-mer frequency, TF over GST control)	1.4 fold enrichment (6-mer frequency, TF over GST control)	1.37 fold enrichment (6-mer frequency, TF over GST control)	1.21 fold enrichment (6-mer frequency, TF over GST control)	1.36 fold enrichment (6-mer frequency, TF over GST control)	1.29 fold enrichment (6-mer frequency, TF over GST control)	1.45 fold enrichment (6-mer frequency, TF over GST control)	1.3 fold enrichment (6-mer frequency, TF over GST control)	1.21 fold enrichment (6-mer frequency, TF over GST control)
TTACCT	1.12 fold enrichment (6-mer frequency, TF over GST control)	1.19 fold enrichment (6-mer frequency, TF over GST control)	1.32 fold enrichment (6-mer frequency, TF over GST control)	1.17 fold enrichment (6-mer frequency, TF over GST control)	1.19 fold enrichment (6-mer frequency, TF over GST control)	1.31 fold enrichment (6-mer frequency, TF over GST control)	1.19 fold enrichment (6-mer frequency, TF over GST control)	1.4 fold enrichment (6-mer frequency, TF over GST control)	1.22 fold enrichment (6-mer frequency, TF over GST control)
TTTCCC	1.65 fold enrichment (6-mer frequency, TF over GST control)	1.69 fold enrichment (6-mer frequency, TF over GST control)	1.76 fold enrichment (6-mer frequency, TF over GST control)	1.88 fold enrichment (6-mer frequency, TF over GST control)	1.61 fold enrichment (6-mer frequency, TF over GST control)	1.69 fold enrichment (6-mer frequency, TF over GST control)	1.69 fold enrichment (6-mer frequency, TF over GST control)	1.81 fold enrichment (6-mer frequency, TF over GST control)	1.75 fold enrichment (6-mer frequency, TF over GST control)
AACTTA	1.28 fold enrichment (6-mer frequency, TF over GST control)	1.24 fold enrichment (6-mer frequency, TF over GST control)	1.32 fold enrichment (6-mer frequency, TF over GST control)	1.18 fold enrichment (6-mer frequency, TF over GST control)	1.27 fold enrichment (6-mer frequency, TF over GST control)	1.34 fold enrichment (6-mer frequency, TF over GST control)	1.23 fold enrichment (6-mer frequency, TF over GST control)	1.23 fold enrichment (6-mer frequency, TF over GST control)	1.26 fold enrichment (6-mer frequency, TF over GST control)
GACCTT	1.65 fold enrichment (6-mer frequency, TF over GST control)	1.68 fold enrichment (6-mer frequency, TF over GST control)	1.65 fold enrichment (6-mer frequency, TF over GST control)	1.46 fold enrichment (6-mer frequency, TF over GST control)	1.58 fold enrichment (6-mer frequency, TF over GST control)	1.46 fold enrichment (6-mer frequency, TF over GST control)	1.47 fold enrichment (6-mer frequency, TF over GST control)	1.51 fold enrichment (6-mer frequency, TF over GST control)	1.55 fold enrichment (6-mer frequency, TF over GST control)
TCTTGC	1.29 fold enrichment (6-mer frequency, TF over GST control)	1.33 fold enrichment (6-mer frequency, TF over GST control)	1.28 fold enrichment (6-mer frequency, TF over GST control)	1.24 fold enrichment (6-mer frequency, TF over GST control)	1.41 fold enrichment (6-mer frequency, TF over GST control)	1.31 fold enrichment (6-mer frequency, TF over GST control)	1.28 fold enrichment (6-mer frequency, TF over GST control)	1.33 fold enrichment (6-mer frequency, TF over GST control)	1.55 fold enrichment (6-mer frequency, TF over GST control)
CTGTAT	1.35 fold enrichment (6-mer frequency, TF over GST control)	1.28 fold enrichment (6-mer frequency, TF over GST control)	1.31 fold enrichment (6-mer frequency, TF over GST control)	1.18 fold enrichment (6-mer frequency, TF over GST control)	1.24 fold enrichment (6-mer frequency, TF over GST control)	1.3 fold enrichment (6-mer frequency, TF over GST control)	1.23 fold enrichment (6-mer frequency, TF over GST control)	1.31 fold enrichment (6-mer frequency, TF over GST control)	1.31 fold enrichment (6-mer frequency, TF over GST control)
